Hits are enriched below; roughly 2.8% of the tested compounds scored in any of these assays.
PAX8 reporter – lowers PAX8-driven luciferase in RMG-I cells | RMG-I TPO-luciferase reporter, SteadyGlo, 24 h | inhibition, % at 12.6 µM | actives 1.2% (n = 360,000) | AID 652154;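 active means mean replicate inhibition at least 60% with every replicate also reaching 60%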;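 further: luciferase light reporting Pax8 driven TPO promoter activity; plate controls were median of neutral control wells for no effect and mitoxantrone controls for full effect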
TWEAK-Fn14 inh – TWEAK-Fn14 signaling inhibition; TWEAK-stimulated Fn14 reporter cells, luciferase luminescence, 8 h; inhibition, % at 10 µM; actives 2% (n = 360,000); AID 1159606; in the data active means inhibition above about 50%
TROY NFkB inh – inhibitors of TROY-dependent NF-kB signaling; Q293 LMP1-TROYcd NF-kB luciferase reporter, 4 h; actives 0.98% (n = 360,000); inhibition, % at 10 µM;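 active means compounds whose plate-normalised and pattern-corrected inhibition of the luciferase reporter signal at the single screening dose is 50% or more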
EWS-Fli block – blocks EWS/Fli oncoprotein-driven transcription; inhibition, % at 12.6 µM; A673 NR0B1-luciferase reporter, viability-normalised; AID 651661; actives 0.67% (n = 350,000);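 active means mean inhibition of at least 50% after viability correction, with every replicate also passing that limit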;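 further: firefly luciferase signal divided by Alamar Blue viability fluorescence both relative to DMSO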
LGR2 inh – blocks bursicon-induced cAMP signaling via Drosophila LGR2; HEK293 LGR2, CRE-luciferase, bursicon-stimulated, 4 h; inhibition, % at 9.99 µM; actives 0.35% (n = 380,000); AID 720647;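 active means drop in luminescence signal, shown as inhibition above about 50% in the replicate tests, limit read from the data, passing the limit was not always enough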;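 further: agonist challenge used bursicon conditioned medium at about half maximal strength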
The depositor's hits bear a star; x = no result shown.

SMILES | PAX8 reporter | TWEAK-Fn14 inh | TROY NFkB inh | EWS-Fli block | LGR2 inh
C[C@H](NC(=O)C[C@@H]1CC[C@@H]2[C@H](COc3ccc(NC(=O)C4CCOCC4)cc3C(=O)N2C)O1)c1ccccc1 | -22.4 | x | x | -2.8 | 15.0
COc1cccc(S(=O)(=O)N(C)C[C@@H]2OCc3ccccc3-c3c(n(C)c4ccccc34)C(=O)N([C@@H](C)CO)C[C@H]2C)c1 | 8.0 | x | x | 13.9 | x
C(=C\c1ccccc1)/CN1CCN(C(c2nnnn2-c2ccc3c(c2)OCCO3)C2CC2)CC1 (configuration not stated) | -2.5 | 57.6* | 21.8 | 9.0 | -16.1
O=C1c2cccc(OCC(=O)N3CCCc4ccccc43)c2CCN1Cc1ccc(Br)cc1 | 5.9 | 79.4* | 36.4 | x | -1.3
CCOc1cccc2cc(-c3csc(NC(=O)CCC(=O)NCCN4CCCCC4C)n3)c(=O)oc12 (configuration not stated) | -112.2 | -8.8 | -22.0 | -48.2 | -34.9
N#C[C@@H]1[C@@H](c2ccc(-c3ccccc3F)cc2)[C@@H](CO)N1C(=O)C1CCC1 | 81.5* | x | x | -1.5 | -8.9
CC(c1ccco1)N(C(=O)c1cc(Cl)cc(Cl)c1)c1ccccn1 (configuration not stated) | 5.1 | 6.5 | 3.4 | 2.6 | 5.3
CC1=C(C(=O)Nc2ccccc2)C(c2ccco2)C(C#N)=C(SCC(=O)OC(C)C)N1 (configuration not stated) | x | 59.3* | 13.9 | x | x
FC(F)(F)c1ccccc1-n1c(-c2cnccn2)n[nH]c1=S | -33.0 | 83.9* | 65.4* | -0.6 | x
Cc1ccc(CONC(=O)c2ccccc2)cc1 | -132.9 | 10.4 | -48.4 | -83.8 | -24.9
CC(C)n1cc(CN2CCCC(CO)(Cc3cccc(Cl)c3)C2)cn1 (configuration not stated) | 2.5 | 11.5 | 50.9* | 6.2 | -5.0
CC1=CC(C)(C)Nc2ccc(OC(=O)c3ccco3)cc21 | x | 87.8* | 37.9 | x | -21.8
COc1cccc(NC(=O)c2nc(SC)ncc2Cl)c1 | 24.2 | -1.5 | 13.6 | -11.4 | -1.8
COCCNC(=O)Cn1nc(-c2ccccc2F)ccc1=O | 6.1 | 50.6* | 6.2 | 0.2 | 3.6
COc1cc(OC)cc(C(=O)N2CCCc3ccccc32)c1 | x | 51.7* | 40.6 | -14.2 | -4.6
COCC(C)n1c(C)cc(C(=O)COC(=O)c2cnc(Cl)c(Cl)c2)c1C (configuration not stated) | 2.4 | -1.8 | 3.6 | 5.7 | 1.9
COC(=O)c1ccc(Sc2nnnn2-c2ccccc2)c([N+](=O)[O-])c1 | 29.5 | 84.1* | 35.6 | x | x
CN(c1ccc(Cl)cc1)S(=O)(=O)c1nnc(NC(=O)c2ccco2)s1 | -10.8 | 9.0 | 8.9 | 15.4 | -8.2
Cn1cc(/C=C/C(=O)c2ccccc2)c2ccccc21 | -57.3 | 71.0* | 21.0 | 40.5 | x
CC(=O)n1cc(N(C(=O)CCl)c2ccc(Cl)cc2)c2ccccc21 | x | 63.7* | -41.0 | x | x
C(=C\c1ccccc1)/CN1CCN(C(CCc2ccccc2)c2nnnn2-c2ccc3c(c2)OCCO3)CC1 (configuration not stated) | 43.4 | 19.6 | 14.9 | 25.1 | 12.9
CCOc1ccc(N2CC(C(=O)Nc3ccc4c(c3)OCCO4)CC2=O)cc1 (configuration not stated) | -10.4 | 77.8* | 60.7* | 26.9 | 10.3
C[C@@H]1CN([C@@H](C)CO)C(=O)c2cc(NS(=O)(=O)c3ccc(F)cc3)ccc2O[C@@H](C)CCCCO[C@@H]1CN(C)Cc1ccc(C(=O)O)cc1 | -7.5 | x | x | -10.1 | 4.6
O=C(Nc1ncnc2c1C(c1ccccc1)c1c(ccc3ccccc13)O2)c1ccccc1 (configuration not stated) | 31.6 | 54.0* | 13.3 | 26.3 | 0.9
COc1ccc(S(=O)(=O)N2CCCC(C(=O)NCC3CCCO3)C2)cc1Cl (configuration not stated) | x | 9.2 | -7.1 | 5.7 | -1.2
SMILES | PAX8 reporter | TWEAK-Fn14 inh | TROY NFkB inh | EWS-Fli block | LGR2 inh
COC(=O)[C@H]1[C@H](CO)[C@H]2Cn3c(ccc(-c4cccc(F)c4)c3=O)[C@H]2N1C(C)=O | -12.8 | x | x | -0.7 | 2.5
CCCNC1=C(N(C(C)=O)c2cccc(F)c2)C(=O)c2ccccc2C1=O | 108.8* | 78.8* | 18.1 | 6.8 | 12.0
COc1cc(/C=C2\SC(=O)N(Cc3ccc(F)cc3)C2=O)cc([N+](=O)[O-])c1O | 21.1 | 42.5 | 21.7 | 4.5 | 4.5
Cc1ccc(S(=O)(=O)n2cc(-c3ccccc3)c3ccccc32)cc1 | 51.7 | 14.1 | 14.5 | 59.6* | -21.9
Cc1ccn2cc(C(=O)Nc3ccccc3N3CCOCC3)nc2c1 | x | -19.4 | -15.8 | -25.6 | 15.4
COc1ccc(CN2CC3(CCN(C(=O)C4CC4)CC3)c3c(n(C)c4cc(OC)ccc34)[C@H]2CO)cc1 | 4.1 | x | x | 3.7 | -6.9
CCn1ncc(/C=C/C(=O)c2ccccc2)c1C | -165.6 | 53.0* | -10.2 | x | -11.9
COc1ccc(-n2c(Cc3cccn3C)nnc2SCC(=O)Nc2ccccc2)cc1 | 12.2 | 32.1 | -1.2 | 6.3 | -14.3
CCOC(=O)c1[nH]c2ccc(Cl)cc2c1-c1ccccc1 | -3.1 | 6.8 | 3.3 | x | x
CC(=NNC(=S)N1CCCC1)c1ccccn1 | 49.9 | -6.9 | -30.8 | 46.2 | -5.9
C=CCn1c(CSCc2ccc(Cl)cc2)nnc1SCC(=O)NCc1ccccc1 | x | 24.5 | 15.0 | x | 8.5
CC(C)NC(=O)CSc1ncccc1-c1nc2ccccc2[nH]1 | 1.9 | -3.7 | 4.0 | -21.4 | -1.9
C[C@H](O)C#Cc1ccc2c(c1)O[C@H](CN(C)Cc1ccc(-c3ccccc3)cc1)[C@@H](C)CN([C@@H](C)CO)S2(=O)=O | 108.9* | x | x | 9.0 | 9.3
CN(C)c1ccc(/C=N/NC(=S)NCc2ccco2)cc1 | -29.8 | -13.3 | -30.7 | 4.5 | x
COc1ccc(CN2CC3(CN(C(=O)C4CCC4)C3)c3c(n(C)c4cc(OC)ccc34)[C@@H]2CO)cc1 | x | x | x | 6.0 | -20.9
CCCOc1ccc(-c2cn3ccccc3n2)cc1 | 8.9 | 2.3 | -31.9 | 47.1 | 75.2*
CN1[C@@H]2c3ccc(-c4ccc(F)cc4)c(=O)n3C[C@@H]2[C@@H](CO)[C@@H]1C(=O)NCc1ccccn1 | -6.3 | x | x | -4.6 | 6.6
C[C@H]1CN([C@@H](C)CO)C(=O)c2cccc(NC(=O)Nc3ccc(F)cc3)c2O[C@@H]1CN(C)C(=O)Nc1ccc(F)cc1 | x | x | x | 11.6 | -12.3
COc1ccc(C(=O)CC(Sc2ccccc2N)c2ccc(OC)cc2)cc1 (configuration not stated) | -37.5 | 79.8* | 12.8 | 37.9 | 67.6*
Cc1cc(C(F)(F)F)c(C#N)c(SCC(=O)Nc2nc3cc(Br)ccc3s2)n1 | -94.7 | 78.8* | 72.0* | -10.6 | -31.0
O=C(NCCC1=CCCCC1)c1ccc(F)cc1 | -55.5 | 53.8* | -22.5 | x | 7.6
COC(=O)c1c(C)oc2ccc(N(C(=O)c3ccncc3)S(=O)(=O)c3ccc4ccccc4c3)cc12 | x | 57.1* | 53.0* | x | 39.9
O=C(Nc1cccc(Cl)c1)N1C[C@H]2[C@@H](c3ccccc31)[C@@H](CO)N2C(=O)C1CC1 | -11.1 | x | x | -8.2 | -4.5
C[C@H]1CN([C@@H](C)CO)C(=O)Cc2cc(NC(=O)Cc3ccccc3)ccc2O[C@H]1CN(C)C | -18.8 | x | x | -2.9 | 17.1
Cc1cc(=O)oc2cc(OCC(=O)Nc3nnc(C(C)C)s3)ccc12 | x | 77.4* | -1.4 | x | x
O=C1/C(=C\c2cccc([N+](=O)[O-])c2O)SC(=S)N1Cc1ccccc1 | 32.9 | 69.0* | 49.8 | -9.6 | 6.6
Fc1ccccc1-c1nc(NCCCN2CCOCC2)c2ccccc2n1 | -14.0 | -0.1 | -2.8 | -1.7 | 5.7

Screening data: PubChem BioAssay, several laboratories
